This note sets out measurements from PubChem BioAssay (NCI).

The structures appear in SMILES notation. Compounds without any hit were thinned out: in the full panel of roughly 83,000, 20% have a hit.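 Single-concentration screen, 48 h exposure, 96-well plates. Endpoint: percent growth. Below 10 = active.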 A number with no mark means an inactive call. The source made the active and inactive calls.

Common to all, as to assay: NCI-60 one-dose screen, 48 h (100 = growth as untreated, 0 = no growth, -100 = all killed)
Assay [1] concerns DU-145 prostate. The following applies: 10 µM unless noted.
For assay [2], the system named is K-562 leukemia. The following applies: 10 µM unless noted.
The subject of assay [3] is MALME-3M melanoma. As to conditions: 10 µM unless noted.
Assay [4] relates to MDA-MB-231 breast. As to conditions: 10 µM unless noted.
Assay [5] relates to RXF 393 renal. As to conditions: 10 µM unless noted.
Assay [6] concerns SF-268 CNS. The following applies: 10 µM unless noted.
For assay [7], the system named is SF-295 CNS. The following applies: 10 µM unless noted.
Assay [8] concerns SF-539 CNS. The following applies: 10 µM unless noted.
In assay [9] the test system is UACC-257 melanoma. As to conditions: 10 µM unless noted.
In assay [10] the test system is M14 melanoma. The following applies: 10 µM unless noted.
Assay [11] has as its system HCT-15 colon. As to conditions: 10 µM unless noted.
Assay [12] relates to HT29 colon. The following applies: 10 µM unless noted.
Assay [13] has as its system SNB-75 CNS. As to conditions: 10 µM unless noted.
The subject of assay [14] is SNB-19 CNS. As to conditions: 10 µM unless noted.
The test system of assay [15] is U251 CNS. The following applies: 10 µM unless noted.
For assay [16], the system named is PC-3 prostate. As to conditions: 10 µM unless noted.
The test system of assay [17] is SK-MEL-5 melanoma. As to conditions: 10 µM unless noted.
For assay [18], the system named is UACC-62 melanoma. The following applies: 10 µM unless noted.
The test system of assay [19] is SK-MEL-28 melanoma. As to conditions: 10 µM unless noted.
Assay [20] concerns LOX IMVI melanoma. The following applies: 10 µM.

For `COc1cc2c(c(OC)c1OC)C(=O)CC(c1cccc(NC(=O)c3cccc(NC(=O)[C@H](C)NC(=O)OC(C)(C)C)c3)c1)O2` (stereo not given in full), the growth in assay [1] was 61.7%; in assay [2], 40.7%; in assay [3], 70.3%; in assay [4] it was 69%; in [5] it was 90%; in assay [6], 53.6%. Besides, the growth is 65.9% in assay [7]; 85.2% in assay [8]; 77% in [9]; 76% in assay [10]; 44.2% in assay [11]; 62.2% in [12]. The growth in assay [13] was 64.6%; in [14] it was 78.8%; in assay [15], 78.1%; in [16], 45.6%; in [17] it was 25.9%; in assay [18] it was 39.7%. Further, the growth in [19] is 85.6%.

For `O=C(c1ccccc1)C(c1c[nH]c2ccccc12)c1c[nH]c2ccccc12`, the growth in [1] was 71.7%; in assay [2] it was 10.3%; in assay [3] it was 72.8%; in [4], 57.5%; in [5], 46.8%; in assay [6], 60.3%. The growth in [7] is 85.4%; in assay [8], 85.4%; in assay [9], 76.8%; in [10] it was 61.1%; in [11], 13%; in [12], 22.9%. The growth is 72.4% in assay [13]; 91.7% in assay [14]; 59.9% in assay [15]; 38.6% in [16]; 92.5% in [17]; 60.4% in assay [18]. For the same compound, the values for the growth in assay [20] and in [19] were -48.4% (active) and 76.9%, respectively.

As to `CCOc1ccc(C(=O)NC(=S)Nc2ccc(S(N)(=O)=O)cc2)cc1`, the growth was 105% [100 µM] in assay [1]; 98.1% [100 µM] in assay [2]; 87.6% [100 µM] in [3]; 102% [100 µM] in assay [4]; 102% [100 µM] in assay [5]; 102% [100 µM] in assay [6]. Also, the growth in [7] was 104% [100 µM]; in assay [8] it was 91.7% [100 µM]; in [9] it was 90.6% [100 µM]; in assay [10], 102% [100 µM]; in assay [11], 111% [100 µM]; in assay [12], 98.1% [100 µM]. Also, the growth in [13] was 76.9% [100 µM]; in assay [14], 104% [100 µM]; in [15] it was 96.7% [100 µM]; in assay [16], 92.1% [100 µM]; in [17], 88.1% [100 µM]; in [18], 94.8% [100 µM]. Besides, the growth in assay [19] was 107% [100 µM].

As to `COc1cc2c(c(OC)c1OC)C(=O)CC(c1cccc(NC(=O)[C@@H](N)CC(C)C)c1)O2` (stereo not given in full), the growth in assay [1] was 100%; in assay [2] it was 80.6%; in [3] it was 95.5%; in [4], 99.9%; in assay [5], 101%; in [6], 95.1%. The growth in assay [7] was 101%; in [8], 97.3%; in [9], 94.1%; in assay [10], 116%; in assay [11], 95.3%; in assay [12] it was 108%. Also, the growth in assay [13] was 97.8%; in assay [14], 91.2%; in [15], 95.3%; in assay [16] it was 97.2%; in assay [17], 96.7%; in assay [18], 96.8%. Moreover, in assay [19], the growth is 115%.

Turning to `Cc1ccc(-c2nc(Nc3ccccc3S(N)(=O)=O)c3ccccc3n2)cc1`, the growth in [1] is 77.6%; in assay [2], 46.1%; in [3] it was 97.7%; in [4] it was 21.6%; in assay [5], 51.1%; in assay [6], 70.1%. The growth in assay [7] was 94.4%; in assay [8] it was -11.9% (active); in [9] it was 106%; in assay [10] it was 90.3%; in assay [11], 40.1%; in assay [12], 95%. Besides, the growth in assay [13] is 91%; in assay [14], 89%; in [15], 57.5%; in assay [16], 64.4%; in assay [17], 87%; in assay [18], 70.7%. Further, the figures for the growth in [20] and in [19] were 9.36% (active) and 107%, respectively.

Regarding `S=c1c2ccccc2nc2n1CCc1c-2[nH]c2ccccc12`, the growth in assay [1] is 68.1%; in assay [2], 57.8%; in assay [3], 54.2%; in assay [4], 40.8%; in [5], 28.7%; in assay [6], 57.7%. The growth is 63.4% in assay [7]; 43.4% in assay [8]; 66.1% in assay [9]; 70.1% in assay [10]; 68.9% in assay [11]; 78.8% in assay [12]. The growth in assay [13] was 0.815% (active); in assay [14], 16.1%; in [15] it was 73.8%; in assay [16], 60.8%; in assay [17], 67%; in assay [18] it was 64.1%. Moreover, the growth in [19] is 74.8%.

As to `COc1cc(-c2nc3cc(Cl)c(Cl)cc3[nH]2)ccc1OCc1nnc(-c2cccs2)o1`, the growth was 34.7% in assay [1]; 54% in assay [2]; 18.1% in assay [3]; 17.9% in assay [4]; -2.12% (active) in [5]; 68.5% in assay [6]. Also, the growth was 31.9% in [7]; 104% in [8]; 61.2% in assay [9]; 41.8% in [10]; 25.8% in assay [11]; 58.2% in assay [12]. For the same compound, the growth in [13] was 114%; in assay [14], 65.8%; in assay [15] it was 71.1%; in [16], 50%; in [17], 44.6%; in [18], 21.3%. The growth in assay [19] was 31.4%.
